Assay [1] deals with Lysosomal acid glucosylceramidase (Homo sapiens) (UniProt P04062). The assay is described as follows: Glucocerebrosidase-p2 (AID 348; in the data active means potency below about 10 µM; further: potency means the concentration at half of the fitted maximal effect). The conditions noted are these: purified GBA, blue fluorogenic substrate, 40 min. In a few lines: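 Normal human glucocerebrosidase (0.2 nM) with blue fluorogenic substrate (80 uM final) in citrate/phosphate pH 5.9 with 10mM sodium taurocholate, 0.01% tween-20; 40 min RT, NaOH/glycine stop; fluorescence Ex 365/Em 440; AC50 from a titration from 0.6 nM upwards.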

Assay [2] is described as follows: AP1 Signaling Pathway (AID 357).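 Further: ME-180 reporter cells stimulated with EGF at its EC50 level; on the % scale 0 is the no-effect control and ±100 the full control effect.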 The conditions noted are these: ME-180 AP-1-bla reporter, EGF-induced, beta-lactamase ratio, 5 h; at 7.69 µM (top of the series) unless noted. In a few lines:
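Titration-series screen for positive or negative modulators of EC50 EGF-induced signaling in ME-180 cells carrying an AP-1-driven beta-lactamase reporter. After 5 hours at 37 degrees Celsius, CCF4 460nm/530nm emission ratio gave %Activity; AC50 values derived.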

In assay [3] the target is Cytochrome P450 1A2 (Homo sapiens) (UniProt P05177). Kind of assay: p450-cyp1a2 (AID 410; calls by dose curve; further: potency means the concentration at half of the fitted maximal effect;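 on activity change, negative = inhibition: -100% = full effect of reference inhibitor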). Particulars: recombinant CYP1A2, luciferin-ME demethylation, luminescence; series mostly up to 11.4 µM. In a few lines: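 Luminescent demethylation readout: Luciferin-ME (100uM, equal to Km) turned over by 20nM CYP1A2 for 60 min at room temperature after NADPH regeneration addition, following 10 min compound preincubation. Normalization used 57 uM furafylline as full inhibition.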

A short description of assay [4]: NFAT Signaling Pathway (AID 444).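 Further: carbachol stimulus at about its EC50 of 1 µM final; on the % scale 0 is the no-effect control and ±100 the full control effect.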 The conditions noted are these: Jurkat NFAT-bla M1, carbachol, beta-lactamase ratio, 5 h; at 7.69 µM (top of the series) unless noted. In a few lines: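 Read-out: CCF4 FRET ratio (460 nm/530 nm) after 1 h RT dye loading, used for %activity and AC50 from titration series. Cells: Jurkat NFAT-β-lactamase/M1 line, treated with compound plus 1 uM carbachol for 5 h, 37 °C.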

Assay [5] can be described thus: Stat Signaling Pathway (AID 446).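 Further: ME-180 cervical cancer cells given 40 pM IL-6 alongside compound; SIE-controlled beta-lactamase reporter measured as 460/530 nm FRET emission ratio; on the % scale 0 is the no-effect control and ±100 the full control effect.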 The conditions noted are these: ME-180 (cervical carcinoma) SIE beta-lactamase reporter, IL-6 stimulated, 5 h; at 7.69 µM (top of the series) unless noted. The method in brief: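 Overnight-plated ME-180 cells bearing a STAT Inducible Element beta-lactamase reporter; 5 h co-exposure to compound and 40 pM IL-6; values normalized to 300 pM IL-6 and 125 nM JAK inhibitor controls.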

For assay [6], the target named is Glucocorticoid receptor (Homo sapiens) (UniProt P04150). Kind of assay: GR-GFP Redistribution (AID 450;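 active means compounds whose dose series gives a full or clear partial fitted curve of increased nuclear translocation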; further: potency means the concentration at half of the fitted maximal effect). Particulars: U2OS GR-GFP nuclear translocation, laser cytometry, 2 h.
For assay [7] the target is unchanged. Kind of assay: GR-EFC Redistribution (AID 451; calls by dose curve; further: potency means the concentration at half of the fitted maximal effect). Particulars: CHO-K1 GR-EFC translocation, beta-gal luminescence, 2 h. The method in brief: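 Translocation of GR-ED fusion to nuclear EA restores b-gal, read by luminescence after 1 h room-temperature detection. Engineered CHO-K1 biosensor cells, 1,000/well, exposed 2 h at 37 C to titrations up to 46 uM final.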

The target of assay [8] is Mitogen-activated protein kinase 10 (Mus musculus) (UniProt Q61831). Kind of assay: JNK3 AlphaScreen Assay (AID 530).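 Further: kinase came from lysate of stimulated human HepG2 cells; signal reports phosphorylation of biotinylated GST-cJun 1-79 at Ser73 with 10 µM ATP; on the % scale 0 is the no-effect control and ±100 the full control effect.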 The conditions noted are these: JNK3 lysate, c-Jun phosphorylation; series mostly up to 11.4 µM. The method in brief: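 qHTS titrations with 15 min compound pre-incubation before adding ATP (10 uM final). Read-out: AlphaScreen of Ser73-phosphorylated biotin-GST-cJun using HepG2 lysate JNK3 activated by IL-1β and TNFα.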

Assay [9] addresses 3',5'-cyclic-AMP phosphodiesterase 4B (Homo sapiens) (UniProt Q07343). Kind of assay: qHTS Assay for Inhibitors of PDE-IV (AID 607; active means well fitted activation curve with a large enough effect in the main read-out, with a control signal flat, not every such curve was filed as active; further: % of control where 0% means no effect). Particulars: HEK293 ACTOne CNG channel cells, membrane potential fluorescence; series mostly up to 22.9 µM. In a few lines:
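Live HEK293 cells with a modified cyclic nucleotide-gated (CNG) channel report intracellular cAMP via membrane-potential dye fluorescence (ex 535/em 590 nm). Endogenous PDE-IV was targeted. Compounds were tested at up to 22.9 uM final; RO 20-1724 100 uM served as control.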
In general terms: In qHTS, concentration-response curves come from the screen itself.

Assay [10] deals with Cytochrome P450 2C9 (Homo sapiens) (UniProt P11712). Kind of assay: qHTS Assay for Inhibitors and Substrates of Cytochrome P450 2C9 (AID 883; active means well fitted curve in the direction sought with a large enough effect; an effect the other way counts as inactive or inconclusive; further: potency means the concentration at half of the fitted maximal effect; nearly all actives have a fitted effect of over 60% in size). The conditions noted are these: recombinant CYP2C9, luciferin-H luminescence, 60 min; series mostly up to 11.4 µM. In a few lines: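 Inhibition of CYP2C9 is scored as loss of luminescence, with 57uM sulphaphenazole defining 100% inhibition. Substrate Luciferin-H is used at 100uM, equal to its KM; enzyme at 10nM in 25mM KPO4, 60 min at 37C with NADPH regeneration.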

In assay [11] the target is Cytochrome P450 3A4 (Homo sapiens) (UniProt P08684). The assay is described as follows: qHTS Assay for Activators of Cytochrome P450 3A4 (AID 885; active means well fitted curve in the direction sought with a large enough effect; an effect the other way counts as inactive or inconclusive; further: nearly all actives have a fitted effect of over 65% in size). The conditions noted are these: recombinant CYP3A4, Luciferin-PPXE luminescence, 60 min; series mostly up to 11.4 µM. In a few lines: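 Using 20nM recombinant human CYP3A4 in potassium phosphate (200mM), substrate Luciferin-PPXE at 25uM, luminescent luciferin detection followed a 60-min RT NADPH reaction; data scaled to 57 uM ketoconazole.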

Assay [12] has the same target. The assay is described as follows: qHTS Assay for Inhibitors and Substrates of Cytochrome P450 3A4 (AID 884; active means well fitted curve in the direction sought with a large enough effect; an effect the other way counts as inactive or inconclusive; further: potency means the concentration at half of the fitted maximal effect; nearly all actives have a fitted effect of over 50% in size). The conditions noted are these: recombinant CYP3A4, Luciferin-PPXE luminescence; series mostly up to 57.1 µM. The method in brief: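 Luminescent readout of luciferin produced by CYP3A4 (20 nM) dealkylation of Luciferin-PPXE, 25 uM (its KM). NADPH-driven reaction ran 60 min at RT after 10 min compound preincubation; data scaled to 57 uM ketoconazole as 100% inhibition.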

For assay [13], the target named is Cytochrome P450 2C19 (Homo sapiens) (UniProt P33261). Kind of assay: qHTS Assay for Inhibitors and Substrates of Cytochrome P450 2C19 (AID 899; active means well fitted curve in the direction sought with a large enough effect; an effect the other way counts as inactive or inconclusive; further: potency means the concentration at half of the fitted maximal effect; nearly all actives have a fitted effect of over 60% in size). Particulars: recombinant CYP2C19, luciferin-H EGE luminescence; series mostly up to 11.4 µM. In a few lines:
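5nM enzyme + 10uM Luciferin-H EGE (=KM), 50mM KPO4; cpd pin-transferred, 10 min 37C; NADPH regen, 60 min 37C; stopped w/ luciferin detection reagent, 20 min; luminescence. Normalized to 57uM ketoconazole (AC100).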

Unmarked numbers belong to inactive results. Results filed as inconclusive are left out. Calls of active or inactive are those of the source. Unless noted, the call rests on the fitted dose curve; in most records, active means well fitted curve in either direction with a large enough effect (not every such curve was filed as active); inconclusive means small, poorly fitted or top-dose-only effect, or another doubt; inactive means flat fitted curve, though single readings scatter. Where only a bound is given, the exact number is not on record here.

Glucocorticoid receptor (Homo sapiens), sequence (P04150 whole entry, looked up, the tested form may be a part): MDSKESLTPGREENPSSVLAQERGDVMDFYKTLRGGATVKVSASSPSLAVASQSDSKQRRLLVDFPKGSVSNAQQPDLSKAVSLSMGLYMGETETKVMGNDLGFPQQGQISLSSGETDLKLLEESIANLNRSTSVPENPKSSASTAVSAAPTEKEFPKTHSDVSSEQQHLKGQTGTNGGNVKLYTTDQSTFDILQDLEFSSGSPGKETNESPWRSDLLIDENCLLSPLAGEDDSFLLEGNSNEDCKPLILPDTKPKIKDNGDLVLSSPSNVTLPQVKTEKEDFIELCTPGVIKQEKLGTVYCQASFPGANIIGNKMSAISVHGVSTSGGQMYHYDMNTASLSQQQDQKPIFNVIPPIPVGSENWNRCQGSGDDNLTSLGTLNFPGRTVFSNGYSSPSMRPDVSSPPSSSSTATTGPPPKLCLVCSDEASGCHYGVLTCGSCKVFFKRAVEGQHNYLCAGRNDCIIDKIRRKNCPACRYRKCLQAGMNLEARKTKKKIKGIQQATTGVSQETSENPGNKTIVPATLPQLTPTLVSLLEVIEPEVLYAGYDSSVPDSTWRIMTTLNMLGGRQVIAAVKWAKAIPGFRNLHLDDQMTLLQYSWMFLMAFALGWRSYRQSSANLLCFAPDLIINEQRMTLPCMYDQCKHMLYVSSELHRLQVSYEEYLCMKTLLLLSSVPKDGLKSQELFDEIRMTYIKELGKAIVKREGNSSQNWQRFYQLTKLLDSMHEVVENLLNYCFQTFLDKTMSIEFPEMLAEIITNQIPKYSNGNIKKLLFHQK
Cytochrome P450 1A2 (Homo sapiens), sequence (P05177 whole entry, looked up): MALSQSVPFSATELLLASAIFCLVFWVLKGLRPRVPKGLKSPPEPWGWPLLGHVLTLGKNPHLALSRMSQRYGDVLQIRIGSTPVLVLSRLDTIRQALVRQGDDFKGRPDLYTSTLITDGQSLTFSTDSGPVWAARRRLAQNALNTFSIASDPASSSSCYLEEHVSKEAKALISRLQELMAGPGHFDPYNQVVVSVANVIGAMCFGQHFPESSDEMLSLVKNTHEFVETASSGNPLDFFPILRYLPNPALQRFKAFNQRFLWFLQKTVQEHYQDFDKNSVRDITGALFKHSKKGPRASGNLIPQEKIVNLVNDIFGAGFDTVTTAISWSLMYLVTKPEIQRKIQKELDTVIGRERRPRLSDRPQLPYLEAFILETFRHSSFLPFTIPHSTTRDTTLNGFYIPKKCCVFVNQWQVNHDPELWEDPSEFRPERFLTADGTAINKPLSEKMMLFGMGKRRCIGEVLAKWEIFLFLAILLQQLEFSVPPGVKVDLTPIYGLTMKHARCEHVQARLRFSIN
Lysosomal acid glucosylceramidase (Homo sapiens), sequence (P04062 whole entry, looked up): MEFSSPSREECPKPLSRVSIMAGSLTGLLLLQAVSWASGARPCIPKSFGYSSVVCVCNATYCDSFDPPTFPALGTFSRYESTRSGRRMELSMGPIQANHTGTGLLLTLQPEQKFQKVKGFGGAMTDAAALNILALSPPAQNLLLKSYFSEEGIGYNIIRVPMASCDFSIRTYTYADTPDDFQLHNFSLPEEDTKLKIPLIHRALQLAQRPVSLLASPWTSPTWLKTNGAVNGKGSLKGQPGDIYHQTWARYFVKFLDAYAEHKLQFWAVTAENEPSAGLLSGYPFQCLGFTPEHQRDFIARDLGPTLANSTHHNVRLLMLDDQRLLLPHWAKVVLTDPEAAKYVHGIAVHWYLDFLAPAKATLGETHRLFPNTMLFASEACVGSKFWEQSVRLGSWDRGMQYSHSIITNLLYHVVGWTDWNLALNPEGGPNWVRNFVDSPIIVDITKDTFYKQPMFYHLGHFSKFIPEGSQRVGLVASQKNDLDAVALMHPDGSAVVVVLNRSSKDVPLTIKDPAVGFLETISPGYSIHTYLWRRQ
3',5'-cyclic-AMP phosphodiesterase 4B (Homo sapiens), sequence (Q07343 whole entry, looked up): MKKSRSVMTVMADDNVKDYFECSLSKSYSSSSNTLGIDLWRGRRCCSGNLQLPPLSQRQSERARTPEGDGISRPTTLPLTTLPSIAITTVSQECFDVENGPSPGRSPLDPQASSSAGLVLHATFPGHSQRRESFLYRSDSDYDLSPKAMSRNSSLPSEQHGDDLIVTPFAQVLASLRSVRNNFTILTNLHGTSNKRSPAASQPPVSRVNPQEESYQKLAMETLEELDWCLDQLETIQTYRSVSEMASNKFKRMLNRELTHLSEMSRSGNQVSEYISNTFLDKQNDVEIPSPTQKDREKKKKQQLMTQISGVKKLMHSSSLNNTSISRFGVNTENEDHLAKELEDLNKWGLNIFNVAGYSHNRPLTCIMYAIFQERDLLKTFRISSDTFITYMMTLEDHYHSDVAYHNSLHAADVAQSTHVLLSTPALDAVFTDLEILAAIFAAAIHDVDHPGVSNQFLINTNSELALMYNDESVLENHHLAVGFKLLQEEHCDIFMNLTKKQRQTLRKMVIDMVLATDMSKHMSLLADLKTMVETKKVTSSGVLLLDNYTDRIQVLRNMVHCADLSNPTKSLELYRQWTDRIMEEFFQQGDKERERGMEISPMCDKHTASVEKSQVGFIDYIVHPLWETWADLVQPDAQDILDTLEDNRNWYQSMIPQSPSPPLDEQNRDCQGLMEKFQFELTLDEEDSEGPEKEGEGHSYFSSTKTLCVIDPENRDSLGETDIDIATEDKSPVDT
Cytochrome P450 3A4 (Homo sapiens), sequence (P08684 whole entry, looked up): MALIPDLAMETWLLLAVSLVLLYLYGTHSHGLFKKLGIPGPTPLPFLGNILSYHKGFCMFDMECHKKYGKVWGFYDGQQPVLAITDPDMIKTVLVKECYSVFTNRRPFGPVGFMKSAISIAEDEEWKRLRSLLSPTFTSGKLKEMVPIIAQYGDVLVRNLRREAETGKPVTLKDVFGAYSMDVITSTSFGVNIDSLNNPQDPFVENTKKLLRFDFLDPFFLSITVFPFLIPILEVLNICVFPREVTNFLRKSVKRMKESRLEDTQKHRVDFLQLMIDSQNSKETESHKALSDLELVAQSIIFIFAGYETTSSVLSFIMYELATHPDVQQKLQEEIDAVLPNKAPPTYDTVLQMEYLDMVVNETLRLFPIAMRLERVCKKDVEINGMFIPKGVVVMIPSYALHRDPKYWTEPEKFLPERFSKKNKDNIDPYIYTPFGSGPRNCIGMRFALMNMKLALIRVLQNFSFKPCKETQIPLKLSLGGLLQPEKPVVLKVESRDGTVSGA
Cytochrome P450 2C9 (Homo sapiens), sequence (P11712 whole entry, looked up): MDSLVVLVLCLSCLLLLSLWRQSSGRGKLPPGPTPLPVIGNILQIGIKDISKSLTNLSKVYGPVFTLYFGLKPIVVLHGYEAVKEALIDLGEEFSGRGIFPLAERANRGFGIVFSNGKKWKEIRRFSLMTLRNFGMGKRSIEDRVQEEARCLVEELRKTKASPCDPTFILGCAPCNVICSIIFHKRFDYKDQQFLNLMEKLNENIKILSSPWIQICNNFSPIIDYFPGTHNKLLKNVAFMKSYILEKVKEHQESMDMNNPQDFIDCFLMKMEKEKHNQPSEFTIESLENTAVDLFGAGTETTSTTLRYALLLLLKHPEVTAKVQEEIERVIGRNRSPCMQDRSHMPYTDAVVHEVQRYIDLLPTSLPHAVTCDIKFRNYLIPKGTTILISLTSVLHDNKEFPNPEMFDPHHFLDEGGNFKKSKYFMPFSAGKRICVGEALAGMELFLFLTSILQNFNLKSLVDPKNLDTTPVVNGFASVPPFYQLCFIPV
Cytochrome P450 2C19 (Homo sapiens), sequence (P33261 whole entry, looked up): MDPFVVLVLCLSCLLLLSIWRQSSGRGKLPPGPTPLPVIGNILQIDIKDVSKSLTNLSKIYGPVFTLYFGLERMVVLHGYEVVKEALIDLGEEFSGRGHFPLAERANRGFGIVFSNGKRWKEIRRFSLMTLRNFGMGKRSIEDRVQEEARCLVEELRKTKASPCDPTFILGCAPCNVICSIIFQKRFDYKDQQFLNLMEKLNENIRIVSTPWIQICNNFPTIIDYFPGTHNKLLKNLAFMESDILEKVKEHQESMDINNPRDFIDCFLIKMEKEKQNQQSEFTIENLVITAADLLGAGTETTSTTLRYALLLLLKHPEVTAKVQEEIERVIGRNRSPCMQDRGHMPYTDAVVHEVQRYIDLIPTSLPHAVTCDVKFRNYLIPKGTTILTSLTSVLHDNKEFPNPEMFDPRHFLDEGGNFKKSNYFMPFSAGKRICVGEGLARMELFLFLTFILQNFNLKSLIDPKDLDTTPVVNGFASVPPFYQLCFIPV

For the compound `COC(=O)[C@@H]1O[C@@H](SCCN)[C@@H](O)[C@H](O)[C@H]1O`, the Potency in assay [1] is over 11.4 µM; in assay [6], over 46 µM; in assay [7], over 9.22 µM. For the same compound, the activity change, negative = inhibition was 0.576% in assay [2], 10.2% [at 2.29 µM] in assay [3] and 2.51% in [4]. Besides, the activity, negative = inhibition in assay [5] was -0.339%. The Potency result in [8] and in assay [9] was “inactive” each time.
`O=C(O)Cc1cccnc1`: the Potency is over 11.4 µM in assay [1], over 46 µM in assay [6] and over 9.22 µM in assay [7]. Further, the activity change, negative = inhibition in [2] was 8.81%; in assay [4], 15.8%. Also, the Potency entry in [3], in [8] and in assay [9] was “inactive” each time. Further, the activity, negative = inhibition in assay [5] was 3.03%.
In the case of `CN(C(=O)c1ccncc1)c1ccccc1`, the figures for the Potency in assay [1], in [6] and in assay [7] were over 11.4 µM, over 46 µM and over 9.22 µM, respectively. The activity change, negative = inhibition in [2] was -3.23%; in [4], 6.33%. Besides, the Potency result in assay [3], in [8] and in [9] was “inactive” each time. Moreover, the activity, negative = inhibition in assay [5] was 0.69%.
`O=C(O)c1c(Cl)c(Cl)c(Cl)c(Cl)c1C(=O)Nc1ccc2cn[nH]c2c1`: the Potency in [1] is over 11.4 µM; in assay [3], 0.2 µM (active); in [6] it was over 46 µM; in [7], over 9.22 µM; in [10], 0.0794 µM (active). Moreover, the activity change, negative = inhibition in [2] is 1.63%; in [4], 4.49%. Besides, the activity, negative = inhibition in assay [5] is 20.7%. Besides, the Potency entry in assay [8], in [9] and in assay [11] was “inactive” each time.
Turning to `O=C(O)Cc1cc(Cl)ccc1O`, the values for the Potency in assay [1], in [6] and in [7] were over 11.4 µM, over 46 µM and over 9.22 µM, respectively. Further, the activity change, negative = inhibition in assay [2] is -8.98%; in [4], -0.2%. Besides, the Potency entry in assay [3], in assay [8] and in [9] was “inactive” in each case. Moreover, the activity, negative = inhibition in assay [5] is 20.2%.
Turning to `O=C1c2ccccc2N[C@H](c2cc(Cl)cc(Cl)c2O)N1CCc1ccccn1`, the Potency in assay [1] was over 11.4 µM; in assay [6], over 46 µM; in assay [7], over 9.22 µM; in assay [10], 3.16 µM (active); in assay [12], 0.794 µM (active); in assay [13], 3.98 µM (active). Moreover, the values for the activity change, negative = inhibition in assay [2], in assay [3] and in assay [4] were -16.9%, 5.8% [at 2.29 µM] and 5.29%, respectively. The activity, negative = inhibition in [5] was -24.9%. The Potency result in [8], in assay [9] and in [11] was “inactive” throughout.
As to `Nc1n[nH]c2ccccc12`, the Potency in [1] is over 11.4 µM; in [6], over 46 µM; in [7], over 9.22 µM. Also, the activity change, negative = inhibition in assay [2] was -6.63%; in assay [3] it was -9.1% [at 2.29 µM]; in assay [4] it was 3.29%. Moreover, the activity, negative = inhibition in assay [5] is -1.94%. For the same compound, the Potency entry in assay [8], in [9] and in assay [11] was “inactive” each time.
As for `CN(C)c1ccc(/C=N\NC(=O)c2cnc3ccccc3c2)cc1`, the Potency was over 11.4 µM in [1], 1.58 µM (active) in [3], over 46 µM in assay [6] and over 9.22 µM in assay [7]. Besides, the activity change, negative = inhibition in assay [2] was -12.8%; in assay [4], 1.4%. Moreover, in assay [5], the activity, negative = inhibition is -7.11%. The Potency result in [8], in assay [9] and in assay [11] was “inactive” throughout.
For the compound `COc1cc(Cl)c(CC(=O)c2c[nH]c3ccccc23)cc1OC`, the Potency is over 11.4 µM in [1]; 1 µM (active) in [3]; over 46 µM in assay [6]; over 9.22 µM in assay [7]; 2.51 µM (active) in assay [12]. Further, the results for the activity change, negative = inhibition in assay [2] and in assay [4] were -19.9% and 26.5%, respectively. The activity, negative = inhibition in assay [5] is -15.8%. For the same compound, the Potency result in assay [8], in assay [9] and in assay [11] was “inactive” each time.

Source of the values: PubChem BioAssay (NCATS).
